These results are taken from the supplement of paper PMC6992640.

In one assay the test system is HCI01 (cells of a triple-negative basal-like breast cancer xenograft). Kind of assay: cell viability of combination (% of vehicle); higher = less cytotoxic. Particulars: 1 µM; 72 h; partner dose: 10 nM. As to the method: (§1)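 PDX cells were treated for 72 h with each drug at 1 µM plus afatinib (10 nM; 1 µM for WHIM30). Luciferase viability is expressed as percent of vehicle.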
The next assay has as its system WHIM2 (cells of a triple-negative basal-like breast cancer xenograft). Described as above. The note with it: 1 µM; 72 h; partner dose: 10 nM. On the procedure:
as §1

With `C1=C\COCc2cc(ccc2OCCN2CCCC2)Nc2nccc(n2)-c2cccc(c2)COC/1` [Pacritinib] + CN(C)C/C=C/C(=O)Nc1cc2c(Nc3ccc(F)c(Cl)c3)ncnc2cc1O[C@H]1CCOC1 [Afatinib], the “cell viability of combination” value worked out at 37.8 in the assay with HCI01 and 38.8 with WHIM2.

As to `Cl.Nc1ccn(C2OC(CO)C(O)C2O)c(=O)n1` (stereo not given) [Cytarabine hydrochloride] + CN(C)C/C=C/C(=O)Nc1cc2c(Nc3ccc(F)c(Cl)c3)ncnc2cc1O[C@H]1CCOC1 [Afatinib], the “cell viability of combination” value worked out at 46.6 in the assay with HCI01 and 40.3 with WHIM2.

For the molecule `Cc1ccc(NC(=O)c2ccc(CN3CCN(C)CC3)cc2)cc1Nc1nc(-c2cccnc2)cs1` [Masitinib (AB1010)] + CN(C)C/C=C/C(=O)Nc1cc2c(Nc3ccc(F)c(Cl)c3)ncnc2cc1O[C@H]1CCOC1 [Afatinib], the “cell viability of combination” value with HCI01 stood at 47.8; with WHIM2 it was 54.7.

On to `CC(C)c1nc(N(C)S(C)(=O)=O)nc(-c2ccc(F)cc2)c1C=CC(O)CC(O)CC(=O)[O-].CC(C)c1nc(N(C)S(C)(=O)=O)nc(-c2ccc(F)cc2)c1C=CC(O)CC(O)CC(=O)[O-].[Ca+2]` (stereo not given) [Rosuvastatin Calcium] + CN(C)C/C=C/C(=O)Nc1cc2c(Nc3ccc(F)c(Cl)c3)ncnc2cc1O[C@H]1CCOC1 [Afatinib], for which the “cell viability of combination” value with HCI01 was found to be 51.4; in the assay on WHIM2 it was 44.2.

For `CC(C)(C)c1ccc(C(O)CCCN2CCC(C(O)(c3ccccc3)c3ccccc3)CC2)cc1` (stereo not given) [Terfenadine] + CN(C)C/C=C/C(=O)Nc1cc2c(Nc3ccc(F)c(Cl)c3)ncnc2cc1O[C@H]1CCOC1 [Afatinib], the “cell viability of combination” value in the assay with HCI01 came to 52.8; in the assay on WHIM2, 51.1.

For `CC(NCCCc1cccc(C(F)(F)F)c1)c1cccc2ccccc12.Cl` (stereo not given) [Cinacalcet HCl] + CN(C)C/C=C/C(=O)Nc1cc2c(Nc3ccc(F)c(Cl)c3)ncnc2cc1O[C@H]1CCOC1 [Afatinib], the “cell viability of combination” value in the assay with HCI01 turned out to be 58.1; with WHIM2, 43.1.

In the case of `Cc1cc(Nc2ncc(Cl)c(Nc3ccccc3S(=O)(=O)C(C)C)n2)c(OC(C)C)cc1C1CCNCC1` + CN(C)C/C=C/C(=O)Nc1cc2c(Nc3ccc(F)c(Cl)c3)ncnc2cc1O[C@H]1CCOC1 [Afatinib], the “cell viability of combination” value with HCI01 stood at 44.4; in the assay with WHIM2 it was 36.7.

As to `COc1ccc2c(O[C@H]3CC4C(=O)N(C)CCCC/C=C\[C@H]5C[C@@]5(C(=O)NS(=O)(=O)C5CC5)NC(=O)[C@@H]4C3)cc(-c3nc(C(C)C)cs3)nc2c1C` (stereo not given in full) [Simeprevir] + CN(C)C/C=C/C(=O)Nc1cc2c(Nc3ccc(F)c(Cl)c3)ncnc2cc1O[C@H]1CCOC1 [Afatinib], the figures for the “cell viability of combination” value in the assay on HCI01 and with WHIM2 were 53.9 and 46.8, respectively.

As to `COc1cc2nccc(Oc3ccc(NC(=O)C4(C(=O)Nc5ccc(F)cc5)CC4)cc3)c2cc1OC.O=C(O)CC(O)C(=O)O` [Cabozantinib malate (XL184)] + CN(C)C/C=C/C(=O)Nc1cc2c(Nc3ccc(F)c(Cl)c3)ncnc2cc1O[C@H]1CCOC1 [Afatinib], the “cell viability of combination” value in the assay with HCI01 was found to be 50.8; in the assay on WHIM2 it was 43.2.

Turning to `CCOc1cc2ncc(C#N)c(Nc3ccc(F)c(Cl)c3)c2cc1NC(=O)C=CCN(C)C` [Pelitinib (EKB-569)] + CN(C)C/C=C/C(=O)Nc1cc2c(Nc3ccc(F)c(Cl)c3)ncnc2cc1O[C@H]1CCOC1 [Afatinib], the “cell viability of combination” value was determined as 72.1 in the assay on HCI01 and 22.1 with WHIM2.

For the molecule `CNC(=O)c1cc(Oc2ccc(NC(=O)Nc3ccc(Cl)c(C(F)(F)F)c3)cc2)ccn1.Cc1ccc(S(=O)(=O)O)cc1` [Sorafenib Tosylate] + CN(C)C/C=C/C(=O)Nc1cc2c(Nc3ccc(F)c(Cl)c3)ncnc2cc1O[C@H]1CCOC1 [Afatinib], the results for the “cell viability of combination” value with HCI01 and in the assay on WHIM2 were 46.6 and 42.4, respectively.

With `CC(O)C(=O)O.CC(O)C(=O)O.CN1CCN(c2ccc3c(c2)NC(=C2C(=O)N=c4cccc(F)c4=C2N)N3)CC1` [Dovitinib Dilactic acid] + CN(C)C/C=C/C(=O)Nc1cc2c(Nc3ccc(F)c(Cl)c3)ncnc2cc1O[C@H]1CCOC1 [Afatinib], the “cell viability of combination” value in the assay on HCI01 came to 42.3; with WHIM2, 30.4.

Regarding `Oc1c(Cl)cc(Cl)c2cccnc12` [Chloroxine] + CN(C)C/C=C/C(=O)Nc1cc2c(Nc3ccc(F)c(Cl)c3)ncnc2cc1O[C@H]1CCOC1 [Afatinib], the “cell viability of combination” value was determined as 56.1 with HCI01 and 45.9 in the assay on WHIM2.

In the case of `COc1cc(C(=O)O)ccc1NC(=O)C1NC(CC(C)(C)C)C(C#N)(c2ccc(Cl)cc2F)C1c1cccc(Cl)c1F` (stereo not given) + CN(C)C/C=C/C(=O)Nc1cc2c(Nc3ccc(F)c(Cl)c3)ncnc2cc1O[C@H]1CCOC1 [Afatinib], the “cell viability of combination” value in the assay on HCI01 worked out at 49.1; in the assay with WHIM2 it was 44.7.

Consider `O=C(c1ccc(F)c(F)c1Nc1ccc(I)cc1F)N1CC(O)(C2CCCCN2)C1` (stereo not given) [Cobimetinib] + CN(C)C/C=C/C(=O)Nc1cc2c(Nc3ccc(F)c(Cl)c3)ncnc2cc1O[C@H]1CCOC1 [Afatinib], for which the “cell viability of combination” value in the assay on HCI01 was determined as 42.2; in the assay with WHIM2 it was 27.

On to `CCc1c(Cl)c(O)c(Cl)c(O)c1C(=O)OC1C(C)OC(OCC2=CC=CCC(O)C(C)=CC(CC)C(OC3OC(C)(C)C(OC(=O)C(C)C)C(O)C3O)C(C)=CC(C)=CCC(C(C)O)OC2=O)C(OC)C1O` (stereo not given) [Fidaxomicin] + CN(C)C/C=C/C(=O)Nc1cc2c(Nc3ccc(F)c(Cl)c3)ncnc2cc1O[C@H]1CCOC1 [Afatinib], for which the “cell viability of combination” value in the assay with HCI01 was determined as 56.2; in the assay with WHIM2, 51.9.

With `Cc1ccc(-n2[nH]c(C)c(NN=C3C=CC=C(c4cccc(C(=O)O)c4)C3=O)c2=O)cc1C` [Eltrombopag] + CN(C)C/C=C/C(=O)Nc1cc2c(Nc3ccc(F)c(Cl)c3)ncnc2cc1O[C@H]1CCOC1 [Afatinib], the results for the “cell viability of combination” value in the assay with HCI01 and in the assay on WHIM2 were 52.9 and 48.5, respectively.

Consider `O=C(O)CO.[NH2-].[NH2-].[Pt+2]` [Nedaplatin] + CN(C)C/C=C/C(=O)Nc1cc2c(Nc3ccc(F)c(Cl)c3)ncnc2cc1O[C@H]1CCOC1 [Afatinib], for which the “cell viability of combination” value in the assay with HCI01 was 49.9; in the assay on WHIM2 it was 48.5.

Regarding `CCCCc1oc2ccccc2c1C(=O)c1cc(I)c(OCCN(CC)CC)c(I)c1.Cl` [Amiodarone HCl] + CN(C)C/C=C/C(=O)Nc1cc2c(Nc3ccc(F)c(Cl)c3)ncnc2cc1O[C@H]1CCOC1 [Afatinib], the “cell viability of combination” value was 68.8 with HCI01 and 57.7 with WHIM2.

Turning to `Clc1ccc(COC(Cn2ccnc2)c2ccc(Cl)cc2Cl)c(Cl)c1.O=[N+]([O-])O` (stereo not given) [Miconazole Nitrate] + CN(C)C/C=C/C(=O)Nc1cc2c(Nc3ccc(F)c(Cl)c3)ncnc2cc1O[C@H]1CCOC1 [Afatinib], the “cell viability of combination” value amounted to 63.9 with HCI01 and 52.2 with WHIM2.

For `Clc1ccc(C(Cn2ccnc2)OCc2c(Cl)cccc2Cl)c(Cl)c1.O=[N+]([O-])O` (stereo not given) [Isoconazole nitrate] + CN(C)C/C=C/C(=O)Nc1cc2c(Nc3ccc(F)c(Cl)c3)ncnc2cc1O[C@H]1CCOC1 [Afatinib], the entries for the “cell viability of combination” value in the assay with HCI01 and in the assay with WHIM2 were 63.8 and 52.1, respectively.

For `CCOC(=O)C1=C(COCCN)NC(C)=C(C(=O)OC)C1c1ccccc1Cl.O=S(=O)(O)c1ccccc1` (stereo not given) [Amlodipine Besylate] + CN(C)C/C=C/C(=O)Nc1cc2c(Nc3ccc(F)c(Cl)c3)ncnc2cc1O[C@H]1CCOC1 [Afatinib], the “cell viability of combination” value turned out to be 59.5 in the assay with HCI01 and 51.7 with WHIM2.

Consider `CCN(CC)CCNC(=O)c1c(C)[nH]c(C=C2C(=O)Nc3ccc(F)cc32)c1C.O=C(O)CC(O)C(=O)O` [Sunitinib malate] + CN(C)C/C=C/C(=O)Nc1cc2c(Nc3ccc(F)c(Cl)c3)ncnc2cc1O[C@H]1CCOC1 [Afatinib], for which the “cell viability of combination” value in the assay with HCI01 was 42; in the assay on WHIM2, 44.2.

For the molecule `CC[C@H](C)[C@H]1O[C@]2(CC[C@@H]1C)C[C@@H]1C[C@@H](C/C=C(\C)[C@@H](O[C@H]3C[C@H](OC)[C@@H](O[C@H]4C[C@H](OC)[C@@H](O)[C@H](C)O4)[C@H](C)O3)[C@@H](C)/C=C/C=C3\CO[C@@H]4[C@H](O)C(C)=C[C@@H](C(=O)O1)[C@]34O)O2` [Ivermectin] + CN(C)C/C=C/C(=O)Nc1cc2c(Nc3ccc(F)c(Cl)c3)ncnc2cc1O[C@H]1CCOC1 [Afatinib], the “cell viability of combination” value was 46 with HCI01 and 44.5 with WHIM2.

Regarding `CCCCc1oc2ccc(NS(C)(=O)=O)cc2c1C(=O)c1ccc(OCCCN(CCCC)CCCC)cc1.Cl` [Dronedarone HCl] + CN(C)C/C=C/C(=O)Nc1cc2c(Nc3ccc(F)c(Cl)c3)ncnc2cc1O[C@H]1CCOC1 [Afatinib], the “cell viability of combination” value is 54.4 with HCI01 and 52.5 in the assay with WHIM2.

Turning to `CN(C)c1ccc(O)c2c1CC1CC3C(N(C)C)C(=O)C(C(N)=O)=C(O)C3(O)C(=O)C1=C2O.Cl` (stereo not given) [Minocycline HCl] + CN(C)C/C=C/C(=O)Nc1cc2c(Nc3ccc(F)c(Cl)c3)ncnc2cc1O[C@H]1CCOC1 [Afatinib], the entries for the “cell viability of combination” value in the assay on HCI01 and with WHIM2 were 66.6 and 49.9, respectively.

On to `COC(=O)c1ccc2c(c1)NC(=O)C2=C(Nc1ccc(N(C)C(=O)CN2CCN(C)CC2)cc1)c1ccccc1` [Nintedanib (BIBF 1120)] + CN(C)C/C=C/C(=O)Nc1cc2c(Nc3ccc(F)c(Cl)c3)ncnc2cc1O[C@H]1CCOC1 [Afatinib], for which the “cell viability of combination” value in the assay with HCI01 turned out to be 45; in the assay with WHIM2, 22.5.

Regarding `Cc1c(-c2ccc(O)cc2)n(Cc2ccc(OCCN3CCCCCC3)cc2)c2ccc(O)cc12.Cl` [Bazedoxifene HCl] + CN(C)C/C=C/C(=O)Nc1cc2c(Nc3ccc(F)c(Cl)c3)ncnc2cc1O[C@H]1CCOC1 [Afatinib], the “cell viability of combination” value in the assay on HCI01 came out at 64.6; in the assay on WHIM2, 49.7.

Turning to `CNC(=O)c1cc(Oc2ccc(NC(=O)Nc3ccc(Cl)c(C(F)(F)F)c3)c(F)c2)ccn1` [Regorafenib] + CN(C)C/C=C/C(=O)Nc1cc2c(Nc3ccc(F)c(Cl)c3)ncnc2cc1O[C@H]1CCOC1 [Afatinib], the “cell viability of combination” value in the assay with HCI01 came out at 46.8; with WHIM2, 44.2.

As to `Cc1cc(-n2c(=O)[nH]c(=O)n(C)c2=O)ccc1Oc1ccc(SC(F)(F)F)cc1` [Toltrazuril] + CN(C)C/C=C/C(=O)Nc1cc2c(Nc3ccc(F)c(Cl)c3)ncnc2cc1O[C@H]1CCOC1 [Afatinib], the “cell viability of combination” value in the assay with HCI01 amounted to 58.1; with WHIM2, 48.4.
